The source of these data is PubChem BioAssay (NCI).

About 83,000 compounds went through this panel and 20% of them were active in at least one assay; those are over-represented in the sample as a whole.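 Single-dose data. Exposure time 48 hours. Values below 10 considered active.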 Values without a mark were called inactive. Activity calls are given as the source filed them.

In one experiment the test system is HOP-62 NSCLC. The experiment can be described thus: NCI-60 one-dose screen, 48 h (100 = growth as untreated, 0 = no growth, -100 = all killed). As to conditions: 10 µM unless noted.
As to `CCCSC1=NC2C(N(CC)C(=O)N2CC)N1/N=C/C=C/c1ccccc1[N+](=O)[O-]` (stereo not drawn), the growth was 49.8%.
On to `COC(=O)C1=Nc2ccc(F)cc2/C1=C/c1sc(=S)[nH]c1O`, for which the growth is 18.6%.
Same read-out and setting: in the case of `O=C1c2cc(Br)ccc2Oc2cc([N+](=O)[O-])ccc2N1c1ccc(I)cc1F` it was 102%; in that of `COc1cccc(-c2nn(C)c3sc(C(=O)NCCN4CCN(c5ccccc5F)CC4)cc23)c1`, 81.4%.
On to `O=S(=O)(c1ccccc1)n1cc2c(c1-c1ccccc1)CCc1sc(Nc3ccccc3)nc1-2`, for which the growth was 112%.
As to `CN1CCN(Cc2ccc(NC(=O)c3cncc(C#Cc4nc(N)nc5[nH]ncc45)c3)cc2C(F)(F)F)CC1`, the growth is 122%.
Consider `Clc1ccc(-c2nnc(COc3ccc(C4=NNC(c5ccco5)C4)cc3)o2)cc1` (stereo not drawn), for which the growth is 105%.
For `CC(=O)c1ccc(Cc2ccc(C(C)=O)s2)s1`, the growth was 104%.
Same read-out and setting: under `CCOC(=O)c1cnc2ccc(Cl)cc2c1NCCCN(C)C` stands 8.63% (active); under `CCN1C(=O)N(CC)C2C1NN=c1s/c(=C3\C(=O)N(CC(C)(C)C)c4ccccc43)c(=O)n12` (stereo not drawn), 47%; under `CC(=O)c1ccc2oc(=O)n(Cc3ccc(C#N)cc3)c(=O)c2c1`, 103%.
`O=C1/C(=C/c2cccc(O)c2)COc2ccc(O)cc21`: the growth was 103%.
For the compound `O=C(Nc1nc2c(s1)CCc1c-2c(Br)n(Cc2ccccc2)c1Br)c1ccccc1`, the growth was 32.8%.
As for `Nc1n[nH]c2ccc([C@@H]3Nc4ccc5[nH]ncc5c4[C@H]4[C@H]5CCC(C5)[C@H]43)cc12`, the growth is 35.7%.
`CN(C)c1ccc(/C=C/c2ccnc3c(O)cccc23)cc1`: the growth is 20.3%.
The same measure, in the same setting: in the case of `CCOC(=O)c1cc2c(n1Cc1cccc(OC)c1)-c1oncc1CCC2` it was 39.9%.
As for `Cn1nc(C(C)(C)C)cc1NC(=O)Cc1ccc(/C=C2\C(=O)Nc3ccccc32)cc1`, the growth was 74.3%.
Turning to `Cc1c(C(=O)OCCO)cc(-c2ccc(Cl)cc2)n1-c1ccc(Cl)cc1Cl`, the growth is 89.2%.
As for `CCC1=C[C@]2(C3CC(=O)N(c4ccccc4)C3=O)CC(C(C)(C)C)C[C@@H]2[C@@H]2C(=O)N(c3ccccc3)C(=O)[C@H]12` (stereo partly drawn), the growth is 82.1%.
Turning to `Nc1ccc(-c2nn3c(CCC(=O)c4nc5ncccc5[nH]4)nnc3s2)c(O)c1`, the growth was 85.7%.
As for `CCCCCCc1cc2cc(-c3nc4ccccc4[nH]3)c(=Nc3ccccc3C)oc2cc1O`, the growth is 58%.
Still for that read-out and setting: under `COc1ccc(OC)c(N(CCN2C(=O)c3ccccc3C2=O)C(=O)CCl)c1` stands -3% (active); under `COc1ccc(C)c2sc(N(Cc3cccnc3)C(=O)c3ccc(C#N)cc3)nc12`, 7.67% (active).
In the case of `O=C(/C=C/c1ccccn1)c1ccc(OCc2nnc(-c3ccc(Cl)cc3)o2)cc1`, the growth is 44.6%.
`COc1ccc(C2C3=C(COC3=O)N(CCO)c3cc4c(cc32)CCC4)cc1` (stereo not drawn): the growth was 51.5%.
`CN(C)/C=C1\SC(=Nc2ccc(Cl)cc2)NC1=O`: the growth is 114%.
On to `c1ccc(CNc2nc(Nc3ccccc3)nc3ccccc23)cc1`, for which the growth is -9% (active).
For `COc1ccc2c(c1)C=C1CSCC3=Cc4cc(OC)ccc4OC13O2`, the growth was 38.2%.
As to `COc1ccc(C(O)(CCC(C)C)C(CN2CCOCC2)c2ccc(Cl)cc2)cc1` (stereo not drawn), the growth is 63.6%.
`COC(=O)[C@H]1CCCN1C(=O)[C@H]1CCCN1C(=O)[C@H](Cc1c[nH]c2ccccc12)NC(=S)Nc1cc(C(F)(F)F)cc(C(F)(F)F)c1`: the growth is 74.5%.
On the same count and under the same terms, in the case of `CCn1c(Cc2ccccc2Nc2c(Cl)cccc2Cl)nnc1SCC(=O)NN1C(=O)/C(=C/c2cccc(OC)c2OC)SC1=S` it was 98.6%.
In the case of `CCCC(c1nnnn1C1CCCCC1)N1CCN(C(=O)c2ccco2)CC1` (stereo not drawn), the growth is 79.2%.
With `C1=CC2(C=C1)OC21CCC2(C=CC3(C2)OC3C2CCCCC2)CC1` (stereo not drawn), the growth was 112%.
As for `O=C(NC1CCN(Cc2ccccc2)CC1)c1cc(C(=O)NC2CCN(Cc3ccccc3)CC2)cc(C(=O)NC2CCN(Cc3ccccc3)CC2)c1`, the growth is 58.7%.
Consider `COc1cc(-c2c3c(c(Br)n2Cc2ccccc2)-c2nc(N)sc2CC3)cc(OC)c1OC`, for which the growth is 88.5%.
For `NC(CCc1nc2ccccc2c(=O)[nH]1)C(=O)O` (stereo not drawn), the growth is 103%.
Consider `Nc1no[n+]([O-])c1-c1nnc2c(n1)-c1ccccc1C2=O`, for which the growth was 104%.
Consider `CCOc1ccc(-c2nonc2NC(=O)c2cccc(C)c2)cc1OCC`, for which the growth is 96.9%.
Still for that read-out and setting: under `Cc1ccc(OCCCCCCNCCO)c(C)c1` stands 10.1%.

The subject of a further experiment is NCI-H460 lung. The experiment is described as above. As to conditions: 10 µM unless noted.
Turning to `CCCSC1=NC2C(N(CC)C(=O)N2CC)N1/N=C/C=C/c1ccccc1[N+](=O)[O-]` (stereo not drawn), the growth was 5.1% (active).
Take `COC(=O)C1=Nc2ccc(F)cc2/C1=C/c1sc(=S)[nH]c1O`: the growth is 3.2% (active).
Regarding `O=C1c2cc(Br)ccc2Oc2cc([N+](=O)[O-])ccc2N1c1ccc(I)cc1F`, the growth is 102%.
`COc1cccc(-c2nn(C)c3sc(C(=O)NCCN4CCN(c5ccccc5F)CC4)cc23)c1`: the growth is 57.6%.
Turning to `O=S(=O)(c1ccccc1)n1cc2c(c1-c1ccccc1)CCc1sc(Nc3ccccc3)nc1-2`, the growth was 86.6%.
With `CN1CCN(Cc2ccc(NC(=O)c3cncc(C#Cc4nc(N)nc5[nH]ncc45)c3)cc2C(F)(F)F)CC1`, the growth is 112%.
`Clc1ccc(-c2nnc(COc3ccc(C4=NNC(c5ccco5)C4)cc3)o2)cc1` (stereo not drawn): the growth was 82.7%.
As to `CC(=O)c1ccc(Cc2ccc(C(C)=O)s2)s1`, the growth was 94.3%.
Turning to `CCOC(=O)c1cnc2ccc(Cl)cc2c1NCCCN(C)C`, the growth was 1.86% (active).
Same read-out and setting: under `CCN1C(=O)N(CC)C2C1NN=c1s/c(=C3\C(=O)N(CC(C)(C)C)c4ccccc43)c(=O)n12` (stereo not drawn) stands 4.52% (active); under `CC(=O)c1ccc2oc(=O)n(Cc3ccc(C#N)cc3)c(=O)c2c1`, 106%.
As for `O=C1/C(=C/c2cccc(O)c2)COc2ccc(O)cc21`, the growth was 76.3%.
With `O=C(Nc1nc2c(s1)CCc1c-2c(Br)n(Cc2ccccc2)c1Br)c1ccccc1`, the growth was 40.8%.
The same measure, in the same setting: under `Nc1n[nH]c2ccc([C@@H]3Nc4ccc5[nH]ncc5c4[C@H]4[C@H]5CCC(C5)[C@H]43)cc12` stands 3.93% (active).
The same measure, in the same setting: in the case of `CN(C)c1ccc(/C=C/c2ccnc3c(O)cccc23)cc1` it was 0.902% (active); in that of `CCOC(=O)c1cc2c(n1Cc1cccc(OC)c1)-c1oncc1CCC2`, 17.9%; in that of `Cn1nc(C(C)(C)C)cc1NC(=O)Cc1ccc(/C=C2\C(=O)Nc3ccccc32)cc1`, 67.8%.
Regarding `Cc1c(C(=O)OCCO)cc(-c2ccc(Cl)cc2)n1-c1ccc(Cl)cc1Cl`, the growth is 37.7%.
Still for that read-out and setting: in the case of `CCC1=C[C@]2(C3CC(=O)N(c4ccccc4)C3=O)CC(C(C)(C)C)C[C@@H]2[C@@H]2C(=O)N(c3ccccc3)C(=O)[C@H]12` (stereo partly drawn) it was 93.3%; in that of `Nc1ccc(-c2nn3c(CCC(=O)c4nc5ncccc5[nH]4)nnc3s2)c(O)c1`, 93.4%.
Still for that read-out and setting: under `CCCCCCc1cc2cc(-c3nc4ccccc4[nH]3)c(=Nc3ccccc3C)oc2cc1O` stands 44.8%; under `COc1ccc(OC)c(N(CCN2C(=O)c3ccccc3C2=O)C(=O)CCl)c1`, 90.3%; under `COc1ccc(C)c2sc(N(Cc3cccnc3)C(=O)c3ccc(C#N)cc3)nc12`, -24.4% (active).
For the compound `O=C(/C=C/c1ccccn1)c1ccc(OCc2nnc(-c3ccc(Cl)cc3)o2)cc1`, the growth is 42.4%.
On the same count and under the same terms, under `COc1ccc(C2C3=C(COC3=O)N(CCO)c3cc4c(cc32)CCC4)cc1` (stereo not drawn) stands 25.9%; under `CN(C)/C=C1\SC(=Nc2ccc(Cl)cc2)NC1=O`, 102%; under `c1ccc(CNc2nc(Nc3ccccc3)nc3ccccc23)cc1`, 48.2%.
In the case of `COc1ccc2c(c1)C=C1CSCC3=Cc4cc(OC)ccc4OC13O2`, the growth is 6.88% (active).
Regarding `COc1ccc(C(O)(CCC(C)C)C(CN2CCOCC2)c2ccc(Cl)cc2)cc1` (stereo not drawn), the growth was 86.8%.
On the same count and under the same terms, under `COC(=O)[C@H]1CCCN1C(=O)[C@H]1CCCN1C(=O)[C@H](Cc1c[nH]c2ccccc12)NC(=S)Nc1cc(C(F)(F)F)cc(C(F)(F)F)c1` stands 22.1%; under `CCn1c(Cc2ccccc2Nc2c(Cl)cccc2Cl)nnc1SCC(=O)NN1C(=O)/C(=C/c2cccc(OC)c2OC)SC1=S`, 103%.
For `CCCC(c1nnnn1C1CCCCC1)N1CCN(C(=O)c2ccco2)CC1` (stereo not drawn), the growth was 40.6%.
`C1=CC2(C=C1)OC21CCC2(C=CC3(C2)OC3C2CCCCC2)CC1` (stereo not drawn): the growth is 103%.
Turning to `O=C(NC1CCN(Cc2ccccc2)CC1)c1cc(C(=O)NC2CCN(Cc3ccccc3)CC2)cc(C(=O)NC2CCN(Cc3ccccc3)CC2)c1`, the growth is 91.8%.
In the case of `COc1cc(-c2c3c(c(Br)n2Cc2ccccc2)-c2nc(N)sc2CC3)cc(OC)c1OC`, the growth was 94%.
As to `NC(CCc1nc2ccccc2c(=O)[nH]1)C(=O)O` (stereo not drawn), the growth is 108%.
Same read-out and setting: in the case of `Nc1no[n+]([O-])c1-c1nnc2c(n1)-c1ccccc1C2=O` it was 65.8%; in that of `CCOc1ccc(-c2nonc2NC(=O)c2cccc(C)c2)cc1OCC`, 55.9%.
Consider `Cc1ccc(OCCCCCCNCCO)c(C)c1`, for which the growth was -20.9% (active).
